# Laboratory results taken from PubChem BioAssay (EPA / NIEHS).
# The source made the active and inactive calls. How the source made its calls: active means hit-call score of the fitted dose curve at least 0.9, where 1 is the maximum; inactive means score below 0.9.
# Assay: CCTE_Shafer_MEA_acute_firing_rate_mean: CCTE's Neural Acute Assay for Mean Firing Rate, Shafer Lab (AID 2284009)
# Procedure: CCTE_Shafer_MEA_acute assay is conducted using Axion Biosystems 48 well microelectrode array (MEA) plates and Maestro recording system. Each well of the MEA plate contains a grid of 16 microelectrodes embedded in the culture surface. Electrically active cells, such as neurons, can be cultured over the electrodes, and electrical activity in these cells can be recorded extracellularly. The spontaneous firing of neurons is captured from each electrode on a microsecond timescale providing both temporally and spatially precise data. […] The CCTE_Shafer_MEA_acute assay uses primary cultures of rat cortical neurons. As these cultures mature over time, neural networks develop functional activity and form cohesive networks in which electrical activity can be highly coordinated. Baseline 40-minute recordings are made on days post-plating 13 or 15, followed by a secondary 40-minute recording after chemical exposure.CCTE_Shafer_MEA_acute_firing_rate_mean is a component of the CCTE_Shafer_MEA_acute assay. It measures the frequency number of spikes (action potential firings) as the total number of spikes divided by the length of the recording in a microelectrode array (MEA) using Axion Biosystems Maestro 768 channel amplifier with the AxIS adaptive spike detector. The firing rate is divided by the number of electrodes to report a well-mean value. The recordings before and after chemical treatment are used to calculate a percent change in the mean firing rate in each well.Data from the assay component CCTE_Shafer_MEA_acute_firing_rate_mean was analyzed into 1 assay endpoint. This assay endpoint, CCTE_Shafer_MEA_acute_firing_rate_mean, was analyzed in the negative analysis fitting direction relative to DMSO as the negative control and baseline of activity. Using a type of functional reporter, gain or loss-of-signal activity can be used to understand electrical activity.
# Spontaneous activity in the cortical cultures was recorded using an Axion Biosystems Maestro 768 channel amplifier and Axion Integrated Studios (AxIS) v1.8 (or later) software. The amplifier recorded from all channels simultaneously (gain = 1200 x; sampling rate = 12.5 kHz/channel): raw signals were filtered with a Butterworth band-pass filter (300-5000 Hz), which filters out slower local field potentials leaving only fast potentials, i.e., "spikes", arising from extracellular currents associated with action potentials (Pine 2006; Wheeler and Nam 2011). On-line spike detection of filtered signals was conducted with the AxIS adaptive spike detector, using a threshold of 8x the root mean squared (rms) noise on each channel. Any electrodes with rms noise levels greater than 5 uV were grounded (e.g., no data were recorded). Once grounded, an electrode was grounded for the duration of the experiment. All recordings were conducted at 37 C. Wells were deemed usable if on the day of the exposure >/= 10 electrodes were active (defined as >/= 5 spikes/min). On DIV 13 or 15, a minimum of three wells from one cortical culture preparation were treated with each compound (0.03-40 uM). Prior to recording baseline activity, each mwMEA plate was placed in the Maestro at 37 C and allowed to sit for 20 min while firing rates stabilized. Baseline activity (40 min) was recorded before the addition of each compound. An additional 40 min of spontaneous activity was recorded in the presence of each compound. Changes in network parameters relative to baseline were assessed following compound treatment.
Structure (SMILES),outcome,AC50
CCCCCCCC/C=C\CCCCCCCC(=O)OC[C@@H](O)[C@H]1OC[C@H](O)[C@H]1O,inactive,–
CCCc1ccccc1,inactive,–
c1ccc(C(O[C@@H]2CCCN(CCc3ccc4c(c3)OCO4)C2)c2ccccc2)cc1,inactive,–
O=S(=O)(O)c1ccc(N=Nc2c(O)ccc3cc(S(=O)(=O)O)ccc23)cc1,inactive,–
CCCCCCCC1CCC(=O)O1 (stereo not drawn),inactive,–
C=CCc1cc(S(=O)(=O)c2ccc(O)c(CC=C)c2)ccc1O,inactive,–
CC[C@H](C)C(=O)O[C@H]1C[C@H](O)C=C2C=C[C@H](C)[C@H](CC[C@@H](O)C[C@@H](O)CC(=O)O)[C@H]21,inactive,–
OCc1ccccc1,inactive,–
CCc1ccc(O)c(C(C)(C)C)c1,–,672 nM (active)
CC(C)C(=O)Nc1ccc([N+](=O)[O-])c(C(F)(F)F)c1,–,5210 nM (active)
OC(CCl)CCl,inactive,–
Cc1ncc([C@@H](CCCCCCc2ccc3c(n2)NCCC3)CC(=O)O)cn1,inactive,–
c1ccc2cc3ccccc3cc2c1,–,3 nM (active)
CCCCC(CC)C(=O)OCCOCCOCCOC(=O)C(CC)CCCC (stereo not drawn),inactive,–
Cn1c(=O)c2[nH]cnc2n(C)c1=O,inactive,–
COc1cc(C(C)C)c2c(c1)S(=O)(=O)N(COc1cc(=O)n3cccc(OCCN4CCCCC4)c3n1)C2=O,inactive,–
COCc1nnc(-c2ccc[n+]([O-])c2)n1-c1c(Cl)c(Cl)cc2[nH]c(=O)c(=O)[nH]c12,inactive,–
COc1cc2c(c(OC)c1OC)-c1ccc(OC)c(=O)cc1[C@@H](NC(C)=O)CC2,inactive,–
